Binding signal data for six sequences are collected here from article PMC8384837, “Expanding the binding specificity for RNA recognition by a PUF domain”.

One experiment has as its target PUM1 PUF domain R4-PHL (Homo sapiens, UniProt Q14671 828-1176, N971P;Q975L). Nature of the experiment: yeast three-hybrid, YBZ-1, SC-Leu-His + 0.5 mM 3-AT, 4 days. Conditions: tags: N-Gal4 AD-HA kept; label: inside an RPR1-promoter hybrid RNA with tandem MS2 sites; ssRNA. The essentials: (§1)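 Pumilio-1 PUF domain libraries, randomized at the three base-contacting residues of each repeat, were co-expressed with matching RNA elements from a centromeric plasmid in strain YBZ-1, which carries a LexA–MS2 coat fusion and a HIS3 reporter. Transformants grew for four days on SC-Leu (input) or on SC-Leu-His + 0.5 mM 3-AT (selection), and the repeat regions were PCR-amplified and Illumina-sequenced. The interaction score is the log change in variant frequency from input to selection. That logarithm is base 2, with a pseudocount of 1 where a variant was absent.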
As to “GGCUAGAACUAGUGGAUCCCCCGGCGCCCGGCGGCUCGAGCCCGGGUAAGUGUAAAUAGUCUGCAUGCCGCCGGGCGCCAUGCCUGCAGGUCGACUCUAGAAAACAUG”, the binding signal is 5.53 log2 enrichment (interaction score).

On to “GGCUAGAACUAGUGGAUCCCCCGGCGCCCGGCGGCUCGAGCCCGGGUAAGUGUACAUAGUCUGCAUGCCGCCGGGCGCCAUGCCUGCAGGUCGACUCUAGAAAACAUG”, for which the binding signal is 3.73 log2 enrichment (interaction score).

In the case of “GGCUAGAACUAGUGGAUCCCCCGGCGCCCGGCGGCUCGAGCCCGGGUAAGUGUAUAUAGUCUGCAUGCCGCCGGGCGCCAUGCCUGCAGGUCGACUCUAGAAAACAUG”, the binding signal was 5.92 log2 enrichment (interaction score).

In a further experiment the target is PUM1 PUF domain R1-RTV (Homo sapiens, UniProt Q14671 828-1176, S863R;R864T;Q867V). Described as above. Conditions: tags: N-Gal4 AD-HA kept; label: inside an RPR1-promoter hybrid RNA with tandem MS2 sites; ssRNA. The gist of the method:
as §1
As for “GGCUAGAACUAGUGGAUCCCCCGGCGCCCGGCGGCUCGAGCCCGGGUAAGUGUAAAUCGUCUGCAUGCCGCCGGGCGCCAUGCCUGCAGGUCGACUCUAGAAAACAUG”, the binding signal was 4.19 log2 enrichment (interaction score).

Turning to “GGCUAGAACUAGUGGAUCCCCCGGCGCCCGGCGGCUCGAGCCCGGGUAAGUGUAAAUGGUCUGCAUGCCGCCGGGCGCCAUGCCUGCAGGUCGACUCUAGAAAACAUG”, the binding signal is 2.39 log2 enrichment (interaction score).

For “GGCUAGAACUAGUGGAUCCCCCGGCGCCCGGCGGCUCGAGCCCGGGUAAGUGUAAAUUGUCUGCAUGCCGCCGGGCGCCAUGCCUGCAGGUCGACUCUAGAAAACAUG”, the binding signal was 3.33 log2 enrichment (interaction score).
